An excerpt weighted towards active compounds, which were near 17% of everything screened.
DT40 TDP1 CPT: DT40-hTDP1 cell growth loss with CPT | chicken DT40 Tdp1-/-;hTDP1 cells + 20 nM CPT, ATP luminescence, 48 h | Potency, µM (highest dose often 46.2 µM), actives largely listed as inhibitors | 420,000 compounds, 12% hits | AID 686979; note: nearly all actives have a fitted effect of over 55% in size
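Chicken DT40 Tdp1-/- cells stably complemented with human TDP1 were seeded at 400 cells/well in medium containing 20 nM camptothecin, exposed to pin-transferred compounds, and grown at 37 °C for at least 48 hr. Viability was read as ATP luminescence.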
HT1080 IDH1KD tx: toxicity to HT-1080 IDH1 knockdown cells (counter line); HT-1080 IDH1 knockdown viability, ATP luminescence, 48 h; Potency, µM (highest dose often 46.1 µM), actives largely listed as cytotoxic; 360,000 compounds, 2% hits
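In this qHTS, HT-1080 cells depleted of IDH1 are exposed for 48 h at 37 °C to compound titrations. Toxicity is scored from CellTiter-Glo luminescence, with DMSO as full viability and medium alone as none.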
HT1080NT lethal: kills 2HG-producing HT-1080-NT fibrosarcoma cells; Potency, µM (series often up to 46.1 µM), actives largely listed as cytotoxic; HT-1080-NT fibrosarcoma viability, CellTiter-Glo ATP luminescence, 48 h; 360,000 compounds, 1.6% hits;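 note: NT is the 2HG producing partner of a matched IDH1 knockdown line; nearly all actives have a fitted effect of over 55% in size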
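HT-1080-NT; 750 cells/well; 5% FBS RPMI; 48 h compound, 37 degrees C; CellTiter-Glo luminescence; curve fitting and curve-class assignment.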
TGFb inhibitor: inhibitors of TGF-b signaling | 410,000 compounds, 1.2% hits | HepG2 CAGA-GFP TGF-b/SMAD3 reporter, GFP fluorescence, 18 h; TGF-beta stimulated, 500 pg/mL final | AID 588855 | Potency, µM (series often up to 46.1 µM), actives largely listed as inhibitors; note: nearly all actives have a fitted effect of over 65% in size
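First, reporter cells (HEPG2 CAGA-GFP) rested 2 h at 37 degrees C. Next, compounds were pinned in and TGF-beta added to 500 pg/mL final. After 18 h, GFP was imaged per cell and summed per well.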
TDP1 cell noCPT: qHTS for Inhibitors of human tyrosyl-DNA phosphodiesterase 1 (TDP1): qHTS in cells in absence of CPT | DT40 Tdp1-/- hTDP1 cells, no CPT, ATP luminescence, 48 h | Potency, µM (series often up to 46.2 µM), usual class: inhibitors | 420,000 compounds, 15% hits; note: nearly all actives have a fitted effect of over 55% in size
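Readout: luminescence from CellTiter-Glo after 30 min in the dark at RT. Cells: DT40 Tdp1-/- with stable hTDP1, 400/well. Exposure: compounds alone, ≥48 hr, 37 °C.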
HepG2 viability: counter-screen for TGF-b inhibitors: cytotoxicity in HepG2 cells | HepG2 CAGA-GFP viability, ATP luminescence, 18 h | Potency, µM (doses to about 46.1 µM), most hits filed as cytotoxic | 410,000 compounds, 0.76% hits | AID 588856
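HepG2 CAGA-GFP cells (1000/well, DMEM with 1% FBS) received compound, then TGF-beta at 500 pg/mL final, and were incubated 18 hours at 37 degrees C. Viability was read by CellTiter-Glo luminescence. Media-only wells were set as complete cell-killing and DMSO as no toxicity.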
Each line names hits and unclear results; the compound was inactive in the other large screens. Calls come from the whole dose curve; as a rule, active = well fitted curve in the direction sought with a large enough effect; inconclusive = small, poorly fitted or top-dose-only effect, or another doubt; inactive = no such curve, though single readings can be large; an effect the other way counts as inactive or inconclusive.

C=CCOC(=O)C1=C(C)NC(SCC(=O)Nc2nccs2)=C(C#N)C1c1cccs1 (configuration not stated)	DT40 TDP1 CPT inconclusive, HT1080 IDH1KD tx inconclusive, HT1080NT lethal inconclusive, TGFb inhibitor inconclusive, TDP1 cell noCPT inconclusive
CCCn1c(SCC(=O)N(C)C2CCS(=O)(=O)C2)nc2sc3c(c2c1=O)CCC3 (configuration not stated)	DT40 TDP1 CPT inconclusive, TDP1 cell noCPT inconclusive
CC(C)n1cnc2c(Nc3cccc(Cl)c3)nc(NCCCO)nc21	DT40 TDP1 CPT 21µM, HT1080 IDH1KD tx inconclusive, TGFb inhibitor inconclusive, TDP1 cell noCPT 16µM
COc1ccc(CCNC(=O)CCS(=O)(=O)c2ccc3c(c2)oc(=O)n3C)cc1OC	none
CCN(CC)S(=O)(=O)c1ccc2c(c1)N(CC(=O)Nc1ccc(C)cc1C)C(=O)C1CCCN21 (configuration not stated)	TDP1 cell noCPT inconclusive (no result: HT1080 IDH1KD tx, HT1080NT lethal)
Cc1ccc(N/N=C(\C#N)C(N)=S)cc1C	DT40 TDP1 CPT 10µM, TGFb inhibitor inconclusive, TDP1 cell noCPT 18µM
CCNC(=O)C1(C)CCN(C(=O)c2ccc(-c3ccccc3)cc2)C1 (configuration not stated)	DT40 TDP1 CPT 16µM, TDP1 cell noCPT inconclusive
Nc1ncc(S(=O)(=O)NCc2ccc(Cl)cc2)cn1	none (no result: HT1080 IDH1KD tx, HT1080NT lethal)
CCC(=O)OCC(=O)C1(OC(=O)CC)C(C)CC2C3CCC4=CC(=O)C=CC4(C)C3(Cl)C(O)CC21C (configuration not stated)	DT40 TDP1 CPT inconclusive (no result: HT1080 IDH1KD tx, HT1080NT lethal, TGFb inhibitor, HepG2 viability)
Nc1ccc(N=Nc2ccc(O)cc2)c(N)n1	DT40 TDP1 CPT 21µM, TDP1 cell noCPT 15µM
Cc1c(C(=O)N2CCCC(C)(C(=O)NS(=O)(=O)C3CC3)C2)oc2ccccc12 (configuration not stated)	DT40 TDP1 CPT inconclusive, TDP1 cell noCPT 4.1µM
CCOC(=O)c1ccc(N=c2sc(C(=O)OC)cc(=O)n2Cc2ccco2)cc1	DT40 TDP1 CPT 13µM, HT1080 IDH1KD tx inconclusive, HT1080NT lethal inconclusive, TGFb inhibitor inconclusive, TDP1 cell noCPT 20.6µM
CC(=O)CSc1ncnc2sc3c(c12)CCC(C)C3 (configuration not stated)	none
C[C@@H](C(=O)NCCc1c[nH]c2ccccc12)[C@@H]1C[C@@]1(C)[C@@H](NC(=O)OCc1ccccc1)c1ccccc1	DT40 TDP1 CPT 13µM, TGFb inhibitor inconclusive, TDP1 cell noCPT 18µM
CCc1ccccc1Nc1nc2ccccc2[nH]1	DT40 TDP1 CPT inconclusive, HT1080 IDH1KD tx inconclusive, TDP1 cell noCPT 15µM
Cc1ccc(S(=O)(=O)NCC(=O)N(CC(=O)NCc2ccco2)Cc2ccccc2)cc1	HepG2 viability 15.8µM
O=c1c2oc3ccccc3c2n(Cc2ccccc2)c(=O)n1Cc1ccco1	none (no result: HT1080 IDH1KD tx, HT1080NT lethal)
COc1ccccc1Cc1c(-c2ccc(OC)c(OC)c2)nc2c(Cl)cc(C(F)(F)F)cn12	none (no result: TGFb inhibitor, HepG2 viability)
COc1ccc(NC(=O)Cn2c(=O)oc3cc(S(=O)(=O)N4CCCC4)ccc32)cc1OC	DT40 TDP1 CPT inconclusive, TDP1 cell noCPT inconclusive (no result: HT1080 IDH1KD tx, HT1080NT lethal, TGFb inhibitor)
Cc1nn2c(=O)cc(COC(=O)COc3ccccc3C)nc2s1	none (no result: HT1080 IDH1KD tx, HT1080NT lethal)
Cc1cc(Cl)ccc1NC(=O)/N=C1/NC(=O)CS1	none
Cc1ccccc1Nc1cc(C(=O)NC2CCCCC2)c2ccccc2n1	DT40 TDP1 CPT inconclusive, TDP1 cell noCPT 21µM (no result: HT1080 IDH1KD tx, HT1080NT lethal)
COc1ccc(OC)c(NC(=O)C2(C)CCN2C(=O)C2(c3ccccc3)CCCC2)c1 (configuration not stated)	DT40 TDP1 CPT inconclusive, TDP1 cell noCPT 23µM
COc1ccc(-c2cc(C(=O)Nc3cccc(O)c3)no2)cc1	none
O=C(c1cnc2ccc3ccccc3c2c1)c1cc(F)ccc1O	DT40 TDP1 CPT 7.3µM, HT1080 IDH1KD tx 8.2µM, HT1080NT lethal 16µM, TGFb inhibitor inconclusive, TDP1 cell noCPT inconclusive
Cc1ccc(-c2nc3sc(CCNS(=O)(=O)c4cc(F)ccc4F)c(C)n3n2)cc1	DT40 TDP1 CPT inconclusive, TGFb inhibitor 6.3µM, TDP1 cell noCPT 21µM (no result: HT1080 IDH1KD tx, HT1080NT lethal)
Cc1cc(NS(=O)(=O)c2ccc(NC(=O)COc3ccc(Br)cc3C)cc2)no1	none (no result: HT1080 IDH1KD tx, HT1080NT lethal)
CCOc1ccc2[nH]c(=O)c(CN(CCCN3CCOCC3)C(=O)Nc3ccc(F)cc3)cc2c1	none

High-throughput results deposited in PubChem by National Center for Advancing Translational Sciences (NCATS).
